Source: PubChem BioAssay AID938 (National Center for Advancing Translational Sciences (NCATS), 2007)
Where “and” joins values, the source holds several entries; their conditions need not be identical. Equal entries are not always repeated. Among all 73,000 compounds or so, about 1,800 (2.5%) were called active. Roughly 13% stayed inconclusive and do not appear here. Calls follow the shape of the dose curve; as a rule, active = well fitted activation curve with a large enough effect; inconclusive = small, poorly fitted or top-dose-only effect; inactive = no such curve, though single readings can be large or run the other way. This excerpt belongs to a sample that is enriched for actives.

Experiment: qHTS Assay for Agonists of the Thyroid Stimulating Hormone Receptor: Activators of Intracellular cAMP Concentrations in Parental HEK 293; also: nearly all actives have a fitted effect of over 55% in size; as to activation: % of control where 0% means no effect
Details: parental HEK293 CNG cAMP sensor, membrane potential fluorescence; series mostly up to 57.1 µM; activation: at the top concentration
Procedure, shortened: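 Parental HEK 293 cells stably expressing a cAMP-gated CNG channel were loaded with membrane potential dye containing 100 uM RO 20-1724 for 60 min. Compound added for 30 min; depolarization read as fluorescence intensity at 590 nm.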
Potency is read from the fitted curve at half-maximal effect.

Row | Structure (SMILES) | activation | Potency
1 | CCC(c1nnnn1C1CCCC1)N1CCN(C(=O)c2ccco2)CC1 (stereo not drawn) | 25.9% (inactive) | 
2 | Cn1c2c(c(=O)n(C)c1=O)CN(Cc1ccco1)CN2 | 23.6% (inactive) | 
3 | COc1ccc(/C=C/NC(=O)c2ccc(OC)cc2)cc1 | -3.02% [at 11.4 µM] (inactive) | 
4 | CCc1cc(=O)oc2cc(OCC(=O)N3CCCc4ccccc43)ccc12 | -4.75% (inactive) | 
5 | CCOC(=O)CCC(=O)OCC(=O)NC(C)C1CC2CCC1C2 (stereo not drawn) | 5.54% (inactive) | 
6 | C[C@H]1CC[C@H](C(=O)O)N[C@@H]1c1ccc(C#Cc2ccccc2)cc1 | 0.689% [at 11.4 µM] (inactive) | 
7 | COc1ccccc1CNCc1cccs1 | 10.6% (inactive) | 
8 | CC(C)n1c(SCC(=O)Nc2ccccc2N2CCCCC2)nc2c1c(=O)n(C)c(=O)n2C |  | 20 µM (active)
9 | COc1ccccc1-c1cc(NCc2cccs2)ncn1 |  | 31.6 µM (active)
10 | O=C(c1ccc([N+](=O)[O-])cc1)[C@@H](Br)[C@@H](Br)c1ccnc2ccccc12 | 8.13% [at 11.4 µM] (inactive) | 
11 | CN1CCC2(CC1)NC(=O)NC2=O | 2.1% (inactive) | 
12 | O=C(Nc1cccc(F)c1)N1CCC2(CC1)CCN(S(=O)(=O)c1ccccc1)CC2 | -5.07% (inactive) | 
13 | O=C(NCc1ccco1)c1cccn2c(=O)c3cc(Br)ccc3nc12 | 5.6% (inactive) | 
14 | CCOC(=O)c1cc2sccc2n1Cc1ccc(C#N)cc1 |  | 15.8 µM (active)
15 | CCCNC(=O)OC[C@@H]1O[C@H](c2ccccc2)C=C[C@@H]1Oc1ccc(OC)cc1 | 1.38% [at 11.4 µM] (inactive) | 
16 | CCC(C)(C)NC(=O)C(c1cccn1C)N(Cc1ccc(C)cc1)C(=O)Cn1nnc2ccccc21 (stereo not drawn) |  | 15.8 µM (active)
17 | COc1ccc(CN2CC(C(=O)NCCN3CCN(c4ccccc4F)CC3)CC2=O)cc1 (stereo not drawn) | 11.9% (inactive) | 
18 | COc1ccc(NS(=O)(=O)c2ccc(NC(=O)C(C)(C(F)(F)F)C(F)(F)F)cc2)nn1 | 0.701% (inactive) | 
19 | c1ccc(-c2oc3ncnc(N4CCOCC4)c3c2-c2ccccc2)cc1 |  | 15.8 µM (active)
20 | CC(C)NC(=O)CCCn1c(=S)[nH]c2cc3c(cc2c1=O)OCO3 | 8.66% (inactive) | 
21 | Cc1ccc(OCc2nc(C#N)c(N3CCCC3)o2)cc1 |  | 20 µM (active)
22 | O=C(NC(Cc1ccccc1)C(=O)N1CCCC1C(=O)O)c1ccccc1 (stereo not drawn) | -0.0027% (inactive) | 
23 | O=C(COc1ccc2c3c(c(=O)oc2c1)CCC3)NC1CCCCC1 | 25.1% (inactive) | 
24 | N[C@@H](C(=O)O)c1ccc(P(=O)(O)O)cc1 | -0.407% (inactive) | 
25 | COCCCNC(=O)CCc1nc2cccnc2n1Cc1ccc(OC)cc1 | -5.11% (inactive) | 

Row | Structure (SMILES) | activation | Potency
26 | C/C(CCN1CCc2nc(-c3ccccc3)c(-c3ccccc3)cc2C1)=N\O[C@@H](C)c1cn([C@@H]2COC[C@@H]2O)nn1 | 0.56% [at 11.4 µM] (inactive) | 
27 | Cc1cc(/C=N/n2cnnc2)c(C)n1-c1cccc(C(=O)O)c1 | 7.1% (inactive) | 
28 | O=C(Cn1nnc(-c2ccccc2)n1)NCc1ccc2c(c1)OCO2 | 12.1% (inactive) | 
29 | Cc1noc(C)c1-c1cc(NCc2cccnc2)ncn1 | -4.51% (inactive) | 
30 | Cc1ccc(NC(=O)c2cccc(N(C)C)c2)cc1NC(=O)c1ccc(O)cc1 | 0.64% (inactive) | 
31 | CN(C)CCCCNC(=O)c1ccc(Cc2nc3ccccc3[nH]2)cc1 | 3.13% (inactive) | 
32 | CCSC(C)CC1C/C(=N/O)c2c(C)noc2C1 (stereo not drawn) | 24.2% (inactive) | 
33 | CCOc1ccc(Nc2oc(Cc3ccccc3)nc2C#N)cc1 | 6.65% (inactive) | 
34 | CO[C@H]1COC(=O)[C@@H](OCc2ccccc2)/C=C\[C@H](C)[C@@H](OC)COC(=O)[C@H](OCc2ccccc2)/C=C\[C@@H]1C | -2.98% [at 11.4 µM] (inactive) | 
35 | Cc1cc(C)c(C#N)c(SCc2ccc3c(c2)OCO3)n1 |  | 20 µM (active)
36 | O=C(O)COc1c(Cl)cc(Cl)c2cccnc12 | 14.2% [at 11.4 µM] (inactive) | 
37 | O=C(CCSc1ccccc1)NCCSc1ccccn1 | 15.3% (inactive) | 
38 | Fc1ccc(Br)cc1/C=N/n1cnnc1 | 11% (inactive) | 
39 | CCOC(=O)C1CCCN(C(=O)C2CCN(c3nnc(-n4cccc4)s3)CC2)C1 (stereo not drawn) | 12.6% (inactive) | 
40 | Cc1cc(OCC(=O)O)c(Cl)cc1Cl | 18.1% [at 11.4 µM] (inactive) | 
41 | C=CCOc1ccc(/C=N/n2cncn2)cc1OC | -4.54% (inactive) | 
42 | Cc1nc(C)c(C(=O)Nc2cccc(C)c2C)o1 | 7.93% (inactive) | 
43 | CCN1CCCC1CNc1ncnc2c1[nH]c1ccc(F)cc12 (stereo not drawn) | 10.1% (inactive) | 
44 | COCCNc1cc(-c2c(C)noc2C)ncn1 | 2.35% (inactive) | 
45 | CC1=CC(C)(C)N(C(=O)CSc2nnc(-c3ccccc3)o2)c2ccc(C)cc21 |  | 2 µM (active)
46 | Cc1cc(C)n(-c2nc(SCC(=O)N3CCCC3)c3c4c(sc3n2)CCCC4)n1 | 19.1% (inactive) | 
47 | CO[C@@H]1COC(=O)C/C=C\[C@H](C)[C@@H](NS(=O)(=O)c2ccc(C)cc2)COC(=O)C/C=C\[C@@H]1C | 2.07% [at 11.4 µM] (inactive) and 4.9% [at 11.4 µM] (inactive) | 
48 | CC(=O)c1nc(N2C(=O)C3CC=C(C)CC3C2=O)sc1C (stereo not drawn) | 1.5% (inactive) | 
49 | CC(=O)c1cnc(Nc2nc(C)c3cc(C)ccc3n2)nc1C | -1.78% (inactive) | 
50 | CN1CCN(c2ccc(NC(=O)COc3ccc(Cl)cc3Cl)cc2)CC1 | -35.6% (inactive) | 

Row | Structure (SMILES) | activation | Potency
51 | NS(=O)(=O)c1cc(C(=O)O)c(Cl)c([N+](=O)[O-])c1Cl | -3.67% [at 11.4 µM] (inactive) | 
52 | COc1ccccc1CN1CC2(CCN(S(=O)(=O)c3ccccc3)CC2)C1 | 7.71% (inactive) | 
53 | Cc1cc2nc3c(=O)[nH]c(=O)nc-3n(C[C@H](O)[C@H](O)[C@H](O)CO)c2cc1C | 35.7% (inactive) | 
54 | O=C1CSC(c2cccc(F)c2)N1c1ccccc1F (stereo not drawn) | 4.72% (inactive) | 
55 | CCc1c(C)sc(NC(=O)OC)c1C(=O)N1CCOCC1 | -1.6% (inactive) | 
56 | O=C(Nc1nc(-c2ccc3c(c2)OCO3)cs1)c1ccncc1 |  | 20 µM (active)
57 | CC1CCN(Cc2nc3c(c(=O)n(C)c(=O)n3C)n2CCc2ccccc2)CC1 |  | 5.01 µM (active)
58 | Cn1cccc1C1(C(F)(F)F)NCCNC1=O (stereo not drawn) | 7.67% (inactive) | 
59 | COC(=O)[C@@H](NC(=O)NCc1cccc(OC)c1)C(C)C | 7.43% (inactive) | 
60 | Cc1ccc(OCC(=O)Nc2ccc(-c3nnc(-c4ccco4)o3)cc2)cc1 | 21.5% (inactive) | 
61 | CCCn1c(-c2ccc(F)cc2)nc2c(NCC3CCCN3CC)nc(C)nc21 (stereo not drawn) |  | 15.8 µM (active)
62 | Cc1ccccc1-c1nc(N(C)Cc2ccco2)c2ccccc2n1 |  | 25.1 µM (active)
63 | COc1cc2c(cc1OC)C(c1ccc(C)o1)CC(=O)N2 (stereo not drawn) | -0.178% (inactive) | 
64 | Clc1ccccc1-c1cc(NCCN2CCOCC2)ncn1 | 6% (inactive) | 
65 | CCCOc1ccc(NC(=O)C2CCCNC2=O)cc1 (stereo not drawn) | 6.39% (inactive) | 
66 | CCCOc1ccccc1C1CC(=O)Nc2cc3c(cc21)OCO3 (stereo not drawn) |  | 7.94 µM (active)
67 | CCOc1ccc2c(c1)cc(CN(C(=O)CC)C1CCCCC1)c1nnnn12 |  | 20 µM (active)
68 | Cc1ccc(C(=O)Nc2ccccc2C(=O)NC2CCCCC2)cc1S(=O)(=O)N1CCOCC1 |  | 15.8 µM (active)
69 | C(=C\c1ccccc1)/CSc1nnc(-c2cccnc2)n1Cc1ccco1 |  | 15.8 µM (active)
70 | CC(C)N(C(=O)COC(=O)c1ccccc1C(=O)N1CCN(c2ccc(F)cc2)CC1)C(C)C | 7.82% (inactive) | 
71 | CC(=O)OCC1OC(C#CCCCc2ccccc2)C=CC1OC(C)=O (stereo not drawn) | -0.905% [at 11.4 µM] (inactive) | 
72 | Cn1c(CNc2nc(-c3ccccc3)cs2)nnc1SCC(=O)c1ccccc1 | 5.27% (inactive) | 
73 | COCCn1c(C)cc(C(=O)CSc2ncnc3sc4c(c23)CCC4)c1C | 21.4% (inactive) | 
74 | CC(C)[C@H](NC(=O)Nc1ccc(S(N)(=O)=O)cc1)C(=O)O | 3.41% (inactive) | 
75 | O=C(Nc1cccc(NC(=O)N2CCN(c3ccccc3)CC2)c1)N1CCN(c2ccccc2)CC1 | -10.9% (inactive) | 

Row | Structure (SMILES) | activation | Potency
76 | CCC(c1nnnn1Cc1ccco1)N(CCc1ccccc1)Cc1cc2cccc(C)c2[nH]c1=O (stereo not drawn) |  | 12.6 µM (active)
77 | Cn1cccc1C(=O)N1CCC[C@@]2(CCN(Cc3nccs3)C2)C1 | 1.41% (inactive) | 
78 | CCOC(=O)c1ccc(NC(=O)CS(=O)(=O)c2cn(CC)c3ccccc23)cc1 | 9.17% (inactive) | 
79 | COC(=O)C1C(=O)c2c([nH]c(C(=O)OCCSC)c2C)CC1C (stereo not drawn) | 13% (inactive) | 
80 | COCn1c(COc2ccccc2)nc2ccccc21 | 25.1% [at 11.4 µM] (inactive) | 
81 | O=C(c1cc(C(F)(F)F)cc(C(F)(F)F)c1)N1CCC[C@@]2(CCN(c3ccccn3)C2)C1 |  | 15.8 µM (active)
82 | O=C(CNC(=O)c1ccc(Cl)cc1Cl)NCC(=O)Nc1ccccc1N1CCOCC1 | 2.72% (inactive) | 
83 | CCC(c1nnnn1C1CCCC1)N(Cc1cccs1)Cc1cc2cccc(C)c2[nH]c1=O (stereo not drawn) | 24.4% (inactive) | 
84 | CNc1nc(-c2ccccc2OC)nc2ccccc12 | -50.8% (inactive) | 
85 | CCCCOc1ccc(-c2nnc(-c3ccco3)o2)cc1 |  | 20 µM (active)
86 | c1ccc(COc2nsnc2N2CCOCC2)cc1 | 27.1% (inactive) | 
87 | CCOC(=O)c1[nH]c2c(c1C)C(=O)CC(c1ccc(N(C)C)cc1)C2 (stereo not drawn) | 10% (inactive) | 
88 | O=C(c1csnn1)N1CCC2(CC1)CN(c1ncccn1)C2 | 2.09% (inactive) | 
89 | CCN(CC)CCCCn1c(-c2ccccc2)nc2c(N3CCOCC3)nc(C)nc21 | 25% (inactive) | 
90 | Cc1cc(NC(=O)CN2CCCCC2C)nc2c1c(=O)oc1ccccc12 (stereo not drawn) | 1.59% (inactive) | 
91 | COc1nc(OC)nc(N(C)CCO)n1 | -0.636% (inactive) | 
92 | COc1ccc2[nH]c(=O)c(CN(Cc3nnnn3CCc3ccccc3)CC3CCCO3)cc2c1 (stereo not drawn) | 11.3% (inactive) | 
93 | CN1CCC2(CC1)CCN(S(=O)(=O)c1ccccc1)CC2 |  | 3.98 µM (active)
94 | Cc1noc(C)c1S(=O)(=O)N(CC(=O)Nc1ccc2c(c1)OCCO2)c1ccc(C(C)C)cc1 | 20.2% (inactive) | 
95 | Cc1ccc(-c2nnn(CC(=O)N(CCO)C(C(=O)NC(C)(C)C)c3ccncc3)n2)cc1 (stereo not drawn) | 9.77% (inactive) | 
96 | CC(C)C(c1nnnn1CCc1ccccc1)N1CCN(C(=O)c2ccco2)CC1 (stereo not drawn) | 20.5% (inactive) | 
97 | COc1cc(-c2nn3c(-c4cccc(C)c4)nnc3s2)cc(OC)c1OC | 19.4% (inactive) | 
98 | CCOC(=O)N1CCN(C(=O)c2ccc(CN(c3ccc(C)c(C)c3)S(C)(=O)=O)cc2)CC1 | -9.64% (inactive) | 
